Measurements as given in PubChem BioAssay AID861 (The Scripps Research Institute Molecular Screening Center, 2007).
Out of some 200,000 compounds screened, about 360 (0.18%) were called active. Rule as the data show it: active = inhibition above about 25%; inactive = the rest. Many of the other results were omitted from the sample, so actives are more common in it than they were.

Molecular target: Toll-like receptor 4 (Homo sapiens) + Myeloid differentiation primary response protein MyD88 (Homo sapiens) (UniProt O00206+Q99836)
Sequence (O00206 whole entry, looked up): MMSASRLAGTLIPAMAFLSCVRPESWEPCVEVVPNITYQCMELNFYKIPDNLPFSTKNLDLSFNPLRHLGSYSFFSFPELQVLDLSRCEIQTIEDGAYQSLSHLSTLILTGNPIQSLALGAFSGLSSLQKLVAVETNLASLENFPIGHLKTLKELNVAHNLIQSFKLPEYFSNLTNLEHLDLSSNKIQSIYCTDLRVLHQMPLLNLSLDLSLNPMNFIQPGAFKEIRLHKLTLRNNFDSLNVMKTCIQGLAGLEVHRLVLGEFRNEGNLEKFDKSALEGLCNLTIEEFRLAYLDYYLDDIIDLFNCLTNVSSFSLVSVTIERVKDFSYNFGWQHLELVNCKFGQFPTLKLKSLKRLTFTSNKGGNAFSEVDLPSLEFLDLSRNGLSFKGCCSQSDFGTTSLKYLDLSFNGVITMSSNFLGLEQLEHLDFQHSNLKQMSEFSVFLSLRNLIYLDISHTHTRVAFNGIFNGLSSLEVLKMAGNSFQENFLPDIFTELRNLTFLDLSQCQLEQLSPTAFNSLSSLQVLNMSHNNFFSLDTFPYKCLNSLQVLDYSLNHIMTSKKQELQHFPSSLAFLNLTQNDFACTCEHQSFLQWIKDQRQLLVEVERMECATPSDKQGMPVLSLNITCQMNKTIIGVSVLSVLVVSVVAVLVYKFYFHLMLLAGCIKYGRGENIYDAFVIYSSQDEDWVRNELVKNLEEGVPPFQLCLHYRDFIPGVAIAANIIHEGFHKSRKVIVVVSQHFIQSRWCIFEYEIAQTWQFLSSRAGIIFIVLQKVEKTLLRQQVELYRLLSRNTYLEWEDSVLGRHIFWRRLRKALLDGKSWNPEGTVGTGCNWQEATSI
Sequence (Q99836 whole entry, looked up): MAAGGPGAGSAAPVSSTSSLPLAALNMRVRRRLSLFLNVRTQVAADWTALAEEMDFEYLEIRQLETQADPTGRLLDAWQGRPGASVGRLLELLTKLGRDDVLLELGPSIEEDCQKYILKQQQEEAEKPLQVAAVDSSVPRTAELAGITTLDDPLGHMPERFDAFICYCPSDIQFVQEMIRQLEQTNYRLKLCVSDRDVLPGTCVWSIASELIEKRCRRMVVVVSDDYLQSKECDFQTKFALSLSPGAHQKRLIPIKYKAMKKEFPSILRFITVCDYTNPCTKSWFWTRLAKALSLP
Experiment: inhibitors of TLR4-MyD88 association in cells, primary screen, cell-based, HeLa CL3-4, BLA complementation, FRET ratio (AID 861);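 also: 0% = vehicle and 100% = reference inhibitor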
Conditions: HeLa CL3-4 TLR4/MyD88 BLA complementation, at 8.4 µM, stronger effect = higher value

| Compound | inhibition |
| --- | --- |
| COc1ccc(-c2nn(-c3ccccc3)cc2/C=N/Nc2ccccn2)cc1OC | -3.61% (inactive) |
| CCSc1nc(C)nc2c1oc1ccccc12 | 1.7% (inactive) |
| CCN(CC)c1ccc2oc(=O)c(C)nc2c1 | 26.6% (active) |
| Cc1ccc(NC2=C(Cl)C(=O)OC2OC(=O)c2ccccc2C)cc1 (centres undefined) | -14.9% (inactive) |
| O=C(Nc1ccc(-n2ccnc2P(=O)(O)c2ccccc2)cc1)c1ccccc1Br | -8.07% (inactive) |
| COC(=O)c1nc2n(n1)C(c1ccc([N+](=O)[O-])cc1)C(C(=O)Nc1ccc(Cl)cc1)=C(C)N2 (centres undefined) | 4.62% (inactive) |
| Cn1nnnc1-c1cc(Cl)cc(Cl)c1 | -10.5% (inactive) |
| CN(C)CCCN1C(=O)CSC1c1ccc([N+](=O)[O-])cc1 (centres undefined) | 2.09% (inactive) |
| Cc1cc(-c2csc(N)n2)c(C)n1Cc1ccccc1 | 5.78% (inactive) |
| COc1ccc(C2CC(c3cccs3)=NN2c2ccc(F)cc2)cc1OC (centres undefined) | 5.58% (inactive) |
| O=C1NC(=O)C2C1C(c1ccc([N+](=O)[O-])cc1)=NN2Cc1ccccc1 (centres undefined) | 44.1% (active) |
| CCC(C)(C)NC(=O)C(c1ccccn1)N(C(=O)c1csnn1)c1ccccc1 (centres undefined) | 2% (inactive) |
| COc1ccc(NC(=S)Nc2ccc(S(N)(=O)=O)cc2)c(C)c1 | -9.09% (inactive) |
| COc1ccccc1N1N=C(c2cccs2)CC1c1ccccc1 (centres undefined) | 44.4% (active) |
| Nc1cc(C(F)(F)F)ccc1N1CCOCC1 | 2.5% (inactive) |
| CCOc1cc(NC(=S)NCc2ccco2)c(OCC)cc1NC(=O)c1ccco1 | -15.2% (inactive) |
| CNC(=O)c1ccsc1NC(=O)c1ccc(S(=O)(=O)N2CCOCC2)cc1 | 0.17% (inactive) |
| Cc1ccc(OCCCC(=O)NC(C)c2ccccc2)c(C)c1 (centres undefined) | -0.61% (inactive) |
| CCOC(=O)CCCN1CC(O)=C(c2nc3ccccc3s2)C1=N | -14.8% (inactive) |
| CN(C)c1ccc(C=NCCc2ccc(S(N)(=O)=O)cc2)cc1 | -10.3% (inactive) |
| Cc1ccc2[nH]c(=O)c(CN3CCCCC3)c(-c3ccccc3)c2c1 | 16.6% (inactive) |
| Cc1cccc2cc(CN(Cc3cccs3)C(=S)NCc3ccco3)c(=O)[nH]c12 | 6.03% (inactive) |
| CN(CCC1CCOCC1)Cc1cn[nH]c1-c1ccc(-c2ccccc2)cc1 | -6.36% (inactive) |
| CC(C)c1csc(CN2CCC(CO)(Cc3ccccc3)CC2)n1 | -3.76% (inactive) |
| CCCn1c(=S)[nH]c2ccc(C(F)(F)F)cc21 | -6.93% (inactive) |
| Cc1[nH]c2ccccc2c1/C=N\NC(=O)Cn1nnc(-c2ccccc2)n1 | -5.01% (inactive) |
| CC(C)CCN1C(=O)c2ccc(C(=O)Nc3cccc(S(N)(=O)=O)c3)cc2C1=O | 1.58% (inactive) |
| COc1ccc(-c2oc3ncn(Cc4ccco4)c(=N)c3c2-c2ccc(OC)cc2)cc1 | -4.97% (inactive) |
| Cc1c(Cl)cccc1NC(=S)N(Cc1ccccc1)Cc1cccnc1 | 1.23% (inactive) |
